Test results reported in PubChem BioAssay AID485346 (Sanford-Burnham Center for Chemical Genomics, 2010).
Among all 330,000 compounds or so, about 10,000 (3%) were called active.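 The calls were made as follows: active = inhibition of at least 50% at 8 µM in the primary screen; inactive = the rest.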 The entries come from a sample that favours actives as a whole.

Target: Protein Mdm4 (Homo sapiens) + E3 ubiquitin-protein ligase Mdm2 (Homo sapiens) (UniProt O15151+Q00987)
Experiment: disruptors of Mdm2/MdmX RING complex – cell-based, luminescence, split luciferase, SaOS-2, uHTS, primary screen (AID 485346)
Conditions: SaOS-2 split-luciferase Mdm2/MdmX complementation, at 8 µM, active compounds read high

Sequence of Protein Mdm4 (Homo sapiens) + E3 ubiquitin-protein ligase Mdm2 (Homo sapiens) (O15151 whole entry, looked up): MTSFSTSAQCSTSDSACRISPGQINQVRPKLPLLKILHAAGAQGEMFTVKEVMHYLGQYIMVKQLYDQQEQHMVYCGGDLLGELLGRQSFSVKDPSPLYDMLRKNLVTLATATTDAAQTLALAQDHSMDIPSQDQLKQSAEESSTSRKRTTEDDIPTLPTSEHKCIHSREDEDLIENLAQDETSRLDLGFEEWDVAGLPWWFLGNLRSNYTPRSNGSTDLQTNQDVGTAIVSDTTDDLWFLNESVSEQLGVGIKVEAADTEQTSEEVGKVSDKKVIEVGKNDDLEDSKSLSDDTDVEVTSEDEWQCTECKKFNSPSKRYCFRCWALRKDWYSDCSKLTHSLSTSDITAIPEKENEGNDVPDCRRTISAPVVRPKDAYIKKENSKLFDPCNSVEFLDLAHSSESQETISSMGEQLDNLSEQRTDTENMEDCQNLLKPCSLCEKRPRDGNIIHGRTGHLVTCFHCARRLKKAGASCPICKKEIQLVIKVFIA
Sequence of Protein Mdm4 (Homo sapiens) + E3 ubiquitin-protein ligase Mdm2 (Homo sapiens) (Q00987 whole entry, looked up): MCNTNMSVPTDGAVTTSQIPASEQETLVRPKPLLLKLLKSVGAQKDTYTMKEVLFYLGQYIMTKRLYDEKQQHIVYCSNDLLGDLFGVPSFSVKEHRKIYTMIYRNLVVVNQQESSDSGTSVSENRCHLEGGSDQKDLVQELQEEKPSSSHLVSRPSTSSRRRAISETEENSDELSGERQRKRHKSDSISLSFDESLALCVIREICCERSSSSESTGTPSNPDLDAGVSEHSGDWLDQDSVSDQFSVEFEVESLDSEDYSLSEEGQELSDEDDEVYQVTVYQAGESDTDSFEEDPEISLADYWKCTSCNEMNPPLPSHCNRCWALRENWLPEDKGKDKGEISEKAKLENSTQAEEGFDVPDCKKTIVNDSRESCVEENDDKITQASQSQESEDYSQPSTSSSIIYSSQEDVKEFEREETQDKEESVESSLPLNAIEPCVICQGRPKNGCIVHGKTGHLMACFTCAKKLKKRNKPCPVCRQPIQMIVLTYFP

inhibition, inactive:
COc1cccc(CC(=O)OCC(=O)NCc2ccc3c(c2)OCO3)c1 1.87%, CC(=O)C1=C(O)C(=O)N(c2ccc(Br)cc2)C1c1ccc([N+](=O)[O-])cc1 (configuration not stated) 16.7%, Cc1oc2cc([N+](=O)[O-])c(O)c([N+](=O)[O-])c2c1C(=O)c1ccc(Br)cc1 -16.1%, O=c1c(/C=N/O)coc2ccc(Cl)cc12 9.78%, CNC(=S)N/N=C/c1cn(Cc2ccc(C)cc2)c2ccccc12 42.2%, COc1ccc(/C=N/NC(=O)c2cc(-c3cccc(C)c3)nc3ccccc23)cc1O 34.6%, O=C(OCc1cc(=O)n2ccsc2n1)C1(c2ccc(Cl)cc2)CC1 -13.2%, Cc1ccc(NC(=O)CSc2cccc3cccnc23)c(C)c1 28.1%, CN(C(=O)CSc1nncc2ccccc12)C1CCCCC1 -30.3%, CC(OC(=O)CCCOc1ccccc1)C(=O)Nc1ccc(Cl)cn1 (configuration not stated) 17.5%, Cc1sc2nc(CC(N)=O)[nH]c(=O)c2c1-c1ccccc1 -7.25%, COc1ccc(S(=O)(=O)N2CCOCC2)c(C)c1C 4.93%, O=C(CNC(=O)c1ccccc1F)OCC(=O)c1c[nH]c2ccccc12 6.82%, CC(C)CC(NC(=O)C1CCCN1C(=O)[C@@H](C)NC(=O)OCc1ccccc1)C(=O)NCC(N)=O (some centres not stated) -21.6%, C/C(=N\NC(=O)c1ccc(C)cc1)C1C(=O)c2ccccc2C1=O 1.09%, CCOc1ccc(NC(=O)c2nc(SCC)ncc2Cl)cc1 46.8%, CCCOc1ccc(C2NC(=O)NC(c3ccccc3)=C2C(C)=O)cc1OCC (configuration not stated) 14.8%, O=C(COC(=O)c1ccccn1)NNC(=O)c1ccc(Br)cc1 2.38%, Cc1cn(C2OC[C@@H](O)[C@@H]2CO)c(=O)[nH]c1=O (some centres not stated) -25.3%, COc1ccc(CNC(=O)c2nnn(CC(=O)Nc3cc(C)cc(C)c3)c2N)cc1 48.3%, CCOC(=O)[C@H]1[C@H]2COc3ccc(OC)cc3[C@@H]2N2C(=O)c3ccc(F)cc3NC(=O)[C@@]12C 17.8%, CN(C(=O)c1cccc(NC(=O)Cc2ccc([N+](=O)[O-])cc2)c1)C1CCC1 15.3%, COCCN(C(=O)C(C)C)c1nnc(-c2ccc(C(C)(C)C)cc2)s1 -22.5%, CC(C)(C)Cc1nnc(NC(=O)c2cc(-c3ccccc3)nc3ccccc23)s1 -22%, NC(=O)c1nsc(C(=O)N(CCCN2CCOCC2)C(C(=O)NC2CCCCC2)c2ccc(Cl)cc2)c1N (configuration not stated) -0.899%, Cn1cc(S(=O)(=O)NC(c2ccccc2)c2ccccc2)c(=O)n(C)c1=O 7.36%, Cc1cc(C)c(S(=O)(=O)N(C)CC(=O)NCC2CCCO2)c(C)c1 (configuration not stated) 0.089%, Cc1cccc(C)c1NC1=NC(=S)N(c2ccc(N(C)C)cc2)C1(C)C 13.2%, Cc1ccc(S(=O)(=O)N2CCN(C(=O)Cn3c(=O)cnc4ccccc43)CC2)c(C)c1 12.2%, COC(=O)CSc1nc2ccccc2c(=O)n1Cc1ccccc1 1.48%, CCc1ccccc1NC(=O)c1ccc2c(c1)CCN2S(C)(=O)=O 24.8%, O=C(/C=C/c1ccc(Cl)cc1Cl)c1cccnc1 17.5%, CCOc1ccc2[nH]c(=O)c(CN(CCCO)S(=O)(=O)c3ccc(F)cc3)cc2c1 -3.41%, c1csc(-c2nnc(COc3ccc4c(c3)OCO4)o2)c1 -40.3%, N#Cc1c(N)sc2c1CCN(C(=O)OCc1ccccc1)C2 17.8%, Cc1c(Cl)cccc1NC(=O)Nc1ccc(C(=O)N2CCCC2)cc1 41.9%, NS(=O)(=O)c1ccc(N2C(=O)C3C4CC(C(Br)C4Br)C3C2=O)cc1 (configuration not stated) -13.2%, NC(=O)CCC(NS(=O)(=O)c1ccc(Cl)cc1)C(=O)NCc1ccccc1Cl (configuration not stated) 20.8%, CCn1c(/C=C/c2ccc([N+](=O)[O-])o2)nc2ccccc2c1=O 46.9%, CC1(c2ccccc2)NC(=O)N(CC(=O)Nc2cc(Cl)ccc2N2CCOCC2)C1=O (configuration not stated) 6.67%, CC(=O)c1ccc(S(=O)(=O)N2CCN(c3nc4c(C)c(C)ccc4cc3C#N)CC2)cc1 32.9%, COc1cc2ccccc2cc1C(=O)N(CCN(C)C)c1nc2c(F)cccc2s1 19.4%, O=C1NC2(CCCCC2)N=C1c1ccccc1 4.91%, O=C(CSc1nnc(CNC(=O)c2ccc(F)cc2)o1)Nc1ccc2c(c1)OCO2 5.86%, COc1ccc(C(=O)OCC(=O)NCC2CCCO2)cc1[N+](=O)[O-] (configuration not stated) -2.37%, COc1ccc(C2CC(=O)Oc3ccc(C(C)(C)C)cc32)cc1 (configuration not stated) 21.6%, Cc1cc(N/N=C\c2ccc(Br)cc2)nc(-n2nc(C)cc2C)n1 35.8%, O=C(N[C@H]1C/C=C\C(c2cccc(F)c2)N(Cc2ccccc2)C(=O)C1)OCC1c2ccccc2-c2ccccc21 (some centres not stated) 2.78%, COc1ccc(N2CCN(C(CNS(=O)(=O)c3ccc(C)cc3)c3ccccc3)CC2)cc1 (configuration not stated) 10.9%, CCC(=O)N(CCc1ccccc1)Cc1cc2cc(C)ccc2[nH]c1=O -5.57%, COc1cccc(C2=CC(=O)C[C@H](c3ccc(F)cc3)C2)c1OC 11.8%, c1ccc(-c2cnc(CN3CCN(c4ccccc4)CC3)o2)cc1 -0.44%, O=C(Cc1ccccc1)Nc1cccc(NC(=O)c2ccccc2)c1 4.35%, C=C(C)COc1ccc(-c2ncncc2-c2ccc(OC)cc2)c(O)c1 29.3%, Cc1ccc(S(=O)(=O)N(C)C)cc1NC(=O)/C=C/c1cccs1 30.7%, COc1ccc(C(=O)COC(=O)c2nn(C)c(=O)c3ccccc23)c(OC)c1 3.83%, Cc1ccc(/C=N/NC(=O)C2=NNC(c3ccccc3)(c3ccccc3)C2)c(O)c1 42.2%, CC(C)Oc1ccc(S(=O)(=O)N2CCOCC2)cc1NC(=O)C1CCCC1 -52.3%, CC1(C)CC(=O)C=C(NCc2ccncc2)C1 27.3%, Cn1c(N)c(C(=O)COC(=O)/C=C/c2cccc(C(F)(F)F)c2)c(=O)n(C)c1=O 21.9%, N#Cc1ccc(Oc2ccc(C(F)(F)F)cc2NC(=O)c2ccc(F)cc2)cc1 9.08%, CSc1ncc(Sc2ccccc2)c(C(=O)O)n1 8.72%, COc1ccc(S(=O)(=O)N2CCN(c3cnccn3)CC2)cc1 13.5%, NS(=O)(=O)c1ccc(CNC(=O)c2cccc(S(=O)(=O)N3CCc4ccccc43)c2)cc1 27.6%, COc1ccccc1N1CCN(C(=O)c2cc(=O)c3cc(C)ccc3o2)CC1 40.1%, CCN1CCN(c2ccc(S(=O)(=O)N3CCCCC3)cc2NC(=O)c2cccc(NC(C)=O)c2)CC1 12%, COC(=O)C1=C(N)Oc2cc(C)[nH]c(=O)c2C1c1ccc(Cl)cc1 (configuration not stated) -16.2%, COC(=O)c1ccc(COc2ccc(/C=N/NC(=O)C(=O)Nc3ccc(OC)cc3)cc2OC)o1 36.6%, O=C1NCCn2nc3ccccc3c21 16.4%, CCC(c1nnnn1Cc1ccco1)N(CCc1ccccc1)Cc1cc2cccc(C)c2[nH]c1=O (configuration not stated) 12.5%, CC(C)(Oc1ccc(Cl)cc1)C(=O)OCC(=O)NCCc1ccc(S(N)(=O)=O)cc1 -3.95%

inhibition, active:
Cc1ccc(Oc2nc(-c3ccccn3)nc3ccccc23)cc1 60.4%, CCCC(=O)Nc1nc2ccc(NC(=O)c3cccnc3)cc2s1 56.4%, CS(=O)(=O)c1ccc(-c2nnn(CC(=O)Nc3ccc4c(c3)OCCO4)n2)cc1 86.1%, CC[C@]1(O)CC2CN(CCc3c([nH]c4ccccc34)[C@@](C(=O)OC)(c3cc4c(cc3OC)N(C=O)[C@H]3[C@@](O)(C(=O)OC)[C@H](OC(C)=O)[C@]5(CC)C=CCN6CC[C@]43[C@@H]65)C2)C1 (some centres not stated) 67.5%, Cc1cc(C)c2[nH]c(=O)c(CN(Cc3ccccc3)C(=S)NCCCN(C)C)cc2c1 90.9%, COc1ccc(C(C(=O)NC2CCCCC2)N(C(=O)CCl)c2ccccc2Cl)cc1 (configuration not stated) 92%, COc1ccc(C2CC(c3cccs3)=NN2c2nc(C)c(C(C)=O)s2)cc1OC (configuration not stated) 67.5%, COc1ccc(Nc2ncnc3ccc(Br)cc23)c(OC)c1 76.4%, CS(=O)(=O)c1ccc2nc(NC(=O)c3ccc(N4CCCC4=O)cc3)sc2c1 56.8%, Cc1cccc2sc(N(CCCN(C)C)C(=O)CCS(=O)(=O)c3ccccc3)nc12 98.7%, O=C(c1[nH]ncc1-c1ccc(Cl)cc1)C1CO1 (configuration not stated) 78.2%, CCOc1ccccc1NC(=O)Cn1nnc(C(=O)NCc2cccs2)c1N 61.5%, Oc1c(Br)cccc1/C=N/Nc1c(F)c(F)c(F)c(F)c1F 82.4%, CCOC(=O)c1c(-c2ccc(C)cc2C)csc1NC(=O)CSc1nnnn1C 73.7%, COc1cccc2sc(N(CCCN(C)C)C(=O)CCS(=O)(=O)c3ccccc3)nc12 73.6%, CCCCCCSc1ccc([C@@H]2[C@@H]3C(=O)N(CC)C(=O)[C@@H]3[C@]3(C(=O)OC)CCCCN23)cc1OC 54.2%
